# A selection: hits, their analogues and other compounds. The true share with any hit is near 2.9%.
# N-glyco inh = N-linked glycosylation inhibition | D54 ERlucT glycosylation luciferase reporter, 24 h; percent of 100 nM tunicamycin response | AID 588692 | actives 0.23% (n = 360,000) | reporter increase, % at 12.5 µM;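 active means mean luciferase reporter signal, scaled so untreated is 0 and the glycosylation-blocking control 100, at or above a set limit in every replicate; inconclusive means mean reaches the limit but not every replicate does; inactive means mean below the limit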;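 further: luciferase carries N-glycosylation sites so blocking glycosylation raises the light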
# esBAF inh = blocks esBAF chromatin remodeling in mouse ES cells; Bmi1-luciferase knock-in reporter, 24 h; 100% = twice the neutral-well signal; reporter increase, % at 12.5 µM; actives 2% (n = 350,000); AID 602393; in the data active means activation above about 40%; inconclusive means no clear call, values can overlap the other calls;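 further: a rise in the Bmi1 reporter signal indicates esBAF inhibition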
# Wnt act = activates Wnt/beta-catenin signaling in a reporter cell assay | activator, plate reader | activation, % at 9.35 µM | actives 1.2% (n = 300,000) | AID 743398; in the data active means activation above about 30%, passing the limit was not always enough; inconclusive means no clear call, values can overlap the other calls
# Vif imaging = inhibitors of HIV Vif | inhibition, % at 7.49 µM | HEK293T cells, Vif self-association by quenched fluorescence, imaging, 24 h | actives 0.35% (n = 340,000); in the data active means inhibition above about 50%, passing the limit was not always enough; inconclusive means no clear call, values can overlap the other calls; inactive means below about 31%
# MITF TRPM1 HTS = increases MITF-driven TRPM1 promoter luciferase signal | AID 588334 | SK-MEL-5 TRPM1-promoter luciferase, 24 h; % of positive control, neutral wells = 0 | activation, % at 12.5 µM | actives 0.75% (n = 300,000);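 active means mean activation of at least 80% with every replicate also reaching 80%; inconclusive means mean reaches 80% but some replicate falls short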
# PvdQ acylase = blocks Pseudomonas aeruginosa PvdQ acylase activity | purified PvdQ acylase, fluorescence plate reader | inhibition, % at 10 µM | actives 0.063% (n = 340,000) | AID 488965; in the data active means inhibition above about 30%, passing the limit was not always enough; inconclusive means no clear call, values can overlap the other calls
# Hits are given with their value; n = inactive; u = inconclusive; x = no result shown.
SMILES,N-glyco inh,esBAF inh,Wnt act,Vif imaging,MITF TRPM1 HTS,PvdQ acylase
C[C@@H]1CN([C@H](C)CO)S(=O)(=O)c2ccc(C3=CCCCC3)cc2O[C@H]1CN(C)C(=O)CN(C)C,x,n,x,x,x,x
Fc1ccccc1-c1ccc(/C=N/Nc2nc3ccccc3[nH]2)o1,n,x,53,n,n,n
CC(C)NC(=O)c1cc(-c2cccs2)on1,n,n,55,n,x,n
O=C(Oc1cccc(/C=N/NC(=O)c2ccccn2)c1)c1ccc([N+](=O)[O-])cc1,n,n,33.7,n,n,n
CC1(C)Cc2nc3sc4c(NCCO)ncnc4c3cc2CS1,n,n,n,n,n,n
CCCNC(=O)N1C[C@@H](C)[C@@H](OC)CN(C)C(=O)c2cc(NS(=O)(=O)CC(F)(F)F)ccc2OC[C@H]1C,x,n,x,x,x,x
O=C(Nc1ccc2ncccc2c1)c1ccccc1,n,n,n,n,n,n
CC(=O)Nc1ccc2oc(-c3ccccc3)nc2c1,n,x,64,n,n,n
COc1ccc(-c2c(C)nc(N)nc2-c2ccc(OC)cc2O)cc1,n,n,n,n,n,n
O=C([C@H]1[C@H](CO)[C@H]2Cn3c(ccc(-c4ccccc4F)c3=O)[C@@H]1N2C(=O)C1CCC1)N1CCOCC1,x,n,x,x,x,x
COc1cccc(CN(C)C[C@@H]2OCc3cn(nn3)CCCC(=O)N([C@H](C)CO)C[C@@H]2C)c1,x,n,x,x,x,x
COc1cccc(NC(=O)c2c(F)cccc2F)c1,n,n,n,n,n,n
COc1ccc(CN(C)C[C@H]2Oc3ccc(NC(=O)Nc4ccc5c(c4)OCO5)cc3C(=O)N([C@H](C)CO)C[C@@H]2C)cc1,x,n,x,x,x,x
O=C(Nc1ccc2c(c1)OCCO2)c1ccc(Br)cc1,n,n,n,n,n,n
COc1cc(CNc2ncnc3c2ncn3[C@H]2CN(CCN3CCOCC3)C[C@@H](CO)O2)cc(OC)c1OC,n,n,n,70,x,x
COC(=O)Nc1nc2ccc(SC(C)C)cc2[nH]1,n,n,n,u,n,n
CC=Cc1ccc2n(c1=O)C[C@H]1[C@H](CO)[C@@H](C(=O)NCc3ccc(F)cc3)[C@@H]2N1CCC (mixture of isomers),x,n,x,x,x,x
COc1cc(OC)cc(-c2nnc(SCC(=O)N(C(C)C)C(C)C)o2)c1,n,n,x,n,n,n
Cc1cc(C)cc(NC(=O)c2cc(C)n(Cc3cccs3)c2C)c1,n,n,n,n,103.3,n
COc1cc(CNCc2ccccn2)ccc1OCc1ccc(Cl)cc1Cl,n,n,x,n,n,n
O=C(COC(=O)c1ccc(N2CCCC2=O)cc1)c1ccccc1,n,44.9,n,n,x,n
CCCc1cn(CC[C@@H]2CC[C@H](NS(=O)(=O)c3ccc(-c4ccccc4)cc3)[C@H](CO)O2)nn1,x,n,x,x,x,x
CCC(=O)Nc1ccc2c(c1)OC[C@@H](C)N(C(C)=O)C[C@H](C)[C@H](OC)CN(C)C2=O,x,n,x,x,x,x
Cc1ccc(S(=O)(=O)Nc2ccc3c(c2)C(=O)N([C@@H](C)CO)C[C@@H](C)[C@H](CN(C)Cc2ccc(C(F)(F)F)cc2)OCCCC[C@@H](C)O3)cc1,x,n,x,x,x,x
O=C(NC1CCCCC1)c1ccc([N+](=O)[O-])o1,41,n,x,n,n,n
SMILES,N-glyco inh,esBAF inh,Wnt act,Vif imaging,MITF TRPM1 HTS,PvdQ acylase
COc1ccccc1NS(=O)(=O)c1cccc(NC(=O)Nc2ccccc2)c1,n,x,n,n,n,n
C[C@H](CO)N1C[C@H](C)[C@@H](CN(C)C(=O)Nc2ccc3c(c2)OCO3)OCc2ccccc2-c2c(n(C)c3ccccc23)C1=O,x,n,x,x,x,x
C[C@H]1CN([C@@H](C)CO)C(=O)c2cc(C3=CCCCC3)cnc2O[C@H]1CN(C)C(=O)c1ccccn1,x,n,x,x,x,x
CC(=O)Nc1ccc2nc3ccccc3nc2c1,n,42,47,n,x,n
N/C(=N\OC(=O)c1ccc2ccccc2c1)c1ccc(Br)cc1,n,x,n,n,n,n
Cc1cc(NC(=O)c2cccs2)ncc1NC(=O)c1cccc(F)c1,n,x,x,n,n,n
O=c1oc2ccccc2cc1-c1csc(NN=C2CCCC2)n1,n,x,x,n,n,n
CCCCNC(=O)c1ccc2c(OCC)n(CCCC)nc2c1,n,n,n,n,n,n
Cc1c(C(=O)Oc2cccc3ccccc23)cnn1-c1ccccc1,n,45,x,n,n,n
Cc1cc(C(=O)COC(=O)c2ccc(Cl)c(S(N)(=O)=O)c2)c(C)n1C1CC1,n,77.8,44.6,n,97.2,n
Clc1ncccc1-c1nnn(-c2ccccc2)n1,n,n,34,n,99,n
Cc1cc(NC(=O)/C=C/c2ccccc2Cl)no1,n,x,x,n,n,n
CCCn1cnc2c(cnn2-c2ccc(F)cc2)c1=O,n,52,x,n,n,n
OC[C@@H]1CN(Cc2ccc(-c3ccccc3)cc2)C[C@H](n2cnc3c(NCc4ccc(F)cc4)ncnc32)O1,n,n,x,n,x,x
COc1ccc2nc3oc(C(=O)N4CCCCC4)cc3cc2c1,n,u,u,n,84,n
Cc1ccc(-c2csc(C(C#N)=C3CCCC3)n2)cc1,n,49.2,n,n,97.8,n
Cc1ccc(S(=O)(=O)Nc2ccc3c(c2)C(=O)N([C@@H](C)CO)C[C@@H](C)[C@@H](CN(C)S(=O)(=O)c2ccccc2)OCCCC[C@@H](C)O3)cc1,x,n,x,x,x,x
N/C(=N\OC(=O)CC1CCCCC1)c1ccncc1,n,x,n,n,n,n
CN(C)c1ccc(-c2csc(C(C)(O)c3cccc(F)c3)n2)cc1 (stereo not drawn),n,45.1,n,n,x,x
NC(=O)c1ccccc1NC(=S)NC(=O)CCc1ccccc1,n,n,x,n,n,n
COC(=O)\C(C(C)=O)=C(/C=C/C=C/N(C)C)N(C)C,n,n,n,62,n,n
COc1cccc(CNC(=O)C[C@@H]2CC[C@H](NC(=O)C3CCOCC3)[C@H](CO)O2)c1,x,n,x,x,x,x
Cc1ccc(-c2nc3ccc(NS(=O)(=O)c4ccccc4)cc3[nH]2)o1,n,78,n,n,n,n
O=C(Nc1nc2ccc(Cl)cc2s1)c1ccco1,n,x,u,n,n,n
Cc1ccc(/C=C/C(=O)c2ccc(N3CCOCC3)cc2)s1,n,x,n,n,91,n
O=C(Nc1ccccc1)N1C[C@H]2[C@@H](c3ccccc31)[C@@H](CO)N2C(=O)c1ccncc1,x,n,x,x,x,x
COc1ccccc1C(=O)Nc1ccc(Br)cc1C,n,n,37,n,n,n
COC(=O)c1c(-c2ccc(N(C)C)cc2)sc2ccc(OC)cc12,n,n,n,n,n,n
